The text below walks through data of PubChem BioAssay (Tox21).

A short description of assay [1]: qHTS assay to test for compound auto fluorescence at 535 nm (green) in HEK293 cells (AID 720680).
Assay [2] in a line: qHTS assay to test for compound auto fluorescence at 460 nm (blue) in HEK293 cell free culture (AID 720681). Put shortly: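 Compounds were added to cell-free DMEM with 10% FBS and fluorescence read directly. The blue channel used 405 nm excitation and 460 nm emission, with triamterene as the reference fluorophore.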
In general terms: qHTS replaces the single test concentration by a dilution series.

The nature of assay [3]: qHTS assay to test for compound auto fluorescence at 535 nm (green) in HEK293 cell free culture (AID 720682). In a few lines: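 Compounds were pin-transferred into cell-free DMEM with 10% FBS, and green fluorescence was read at excitation 485 nm and emission 535 nm. Intensities were expressed as fluorescein-equivalent values.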
Assay [4] in a line: qHTS assay to test for compound auto fluorescence at 590 nm (red) in HEK293 cell free culture (AID 720683). In a few lines: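 Cell-free wells of DMEM with 10% FBS received compound, and intrinsic fluorescence was read at excitation/emission 540/590 nm. Values expressed as equivalence to Rose Bengal sodium.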
Assay [5] is described as follows: qHTS assay to test for compound auto fluorescence at 590 nm (red) in HepG2 cell free culture (AID 720684). In a few lines:
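Rose Bengal sodium served as the reference for red signal. Test compounds were dispensed into serum-containing MEM (10% FBS) without cells, and plates were read at 540/590 nm.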

Assay [6] in a line: qHTS assay to test for compound auto fluorescence at 460 nm (blue) in HepG2 cell free culture (AID 720685). Put shortly:
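Cell-free plates of MEM plus 10% FBS received 23 nL compound or DMSO vehicle; blue-channel (405/460 nm) intensity scored against triamterene as reference fluorophore.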

Assay [7] can be described thus: qHTS assay to test for compound auto fluorescence at 535 nm (green) in HepG2 cell free culture (AID 720686).
Assay [8] is described as follows: qHTS assay to test for compound auto fluorescence at 460 nm (blue) in HepG2 cells (AID 720687). In a few lines: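 HepG2 cells in MEM with 10% FBS, attached overnight at 37 C, were exposed to compound or DMSO for 1 hr at 37 C, 5% CO2. Blue fluorescence was read at 405/460 nm, with triamterene as reference fluorophore.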
Assay [9] has as its target Glucocorticoid receptor (Homo sapiens) (UniProt P04150). Briefly: qHTS assay to identify small molecule agonists of the glucocorticoid receptor (GR) signaling pathway (AID 720691; active = well fitted activation curve with a large enough effect in the signal ratio in the repeat runs, not every such curve was filed as active; the % refers to the signal ratio). Put shortly: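 Compounds in DMSO, alongside positive controls, were added to GR-bla HeLa reporter cells and incubated 18 h at 37 C; GRE-driven beta-lactamase was detected by fluorescence after 2 h with FRET substrate at room temperature.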

For assay [10] the target is unchanged. The assay is described as follows: qHTS assay to identify small molecule antagonists of the glucocorticoid receptor (GR) signaling pathway (AID 720692; active = well fitted inhibition curve with a large enough effect in the signal ratio in the repeat runs, not every such curve was filed as active; the % refers to the signal ratio). In a few lines:
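In a 1536-well cell format, compounds were added 4 h after seeding GR-bla HeLa cells, together with dexamethasone at 5 nM final; reporter activity was measured by FRET-substrate fluorescence following 18 h at 37 C.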

A short description of assay [11]: qHTS assay to identify small molecule antagonists of the glucocorticoid receptor (GR) signaling pathway - cell viability counter screen (AID 720693). Note: nearly all actives have a fitted effect of over 55% in size.
Assay [12] can be described thus: qHTS assay for identifying genotoxic compounds that show differential cytotoxicity against isogenic chicken DT40 cell lines with known DNA damage response pathways - wild type cell line (AID 743012). Note: nearly all actives have a fitted effect of over 60% in size. In a few lines:
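Viability of DNA repair-proficient chicken DT40 cells was assessed by CellTiter-Glo luminescence following 40 h compound exposure at 37 C/5% CO2.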

Assay [13] can be described thus: qHTS assay for identifying genotoxic compounds that show differential cytotoxicity against isogenic chicken DT40 cell lines with known DNA damage response pathways - Rev3 mutant cell line (AID 743014). Note: nearly all actives have a fitted effect of over 55% in size. Note: potency is the fitted concentration of half-maximal effect.
Assay [14] in a line: qHTS assay for identifying genotoxic compounds that show differential cytotoxicity against isogenic chicken DT40 cell lines with known DNA damage response pathways - Rad54/Ku70 mutant cell line (AID 743015). Note: nearly all actives have a fitted effect of over 60% in size. Note: potency is the fitted concentration of half-maximal effect.
Assay [15] in a line: qHTS assay to identify small molecule antagonists of the androgen receptor (AR) signaling pathway - cell viability counter screen (AID 743033; note: nearly all actives have a fitted effect of over 45% in size).
In assay [16] the target is Androgen receptor (Homo sapiens) (UniProt P10275). The assay is described as follows: qHTS assay to identify small molecule antagonists of the androgen receptor (AR) signaling pathway (AID 743035; active = well fitted inhibition curve with a large enough effect in the signal ratio in the repeat runs, not every such curve was filed as active; the % refers to the signal ratio). In a few lines:
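Reporter HEK293 cells were exposed to compounds and R1881 overnight (16 h, 37C); beta-lactamase activity was then quantified by FRET fluorescence.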

Assay [17] has the same target. The assay is described as follows: qHTS assay to identify small molecule agonists of the androgen receptor (AR) signaling pathway (AID 743036; active = well fitted activation curve with a large enough effect in the signal ratio in the repeat runs, with a control signal flat, not every such curve was filed as active; the % refers to the signal ratio). Put shortly:
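Activation was read as beta-lactamase FRET signal from LiveBLAzer B/G substrate, added for 2 h at room temperature. Before that, GeneBLAzer AR-UAS-bla GripTite (HEK293) cells had 16 h compound exposure at 37C.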

The target is the same in assay [18]. The assay is described as follows: qHTS assay to identify small molecule agonists of the androgen receptor (AR) signaling pathway using the MDA cell line (AID 743040; note: nearly all actives have a fitted effect of over 20% in size). In a few lines:
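Luciferase read-out, ONE-Glo, 30 min RT. Cells: MDA-kb2 AR-luc, MMTV promoter with AR and GR response elements. Compound exposure 16 h, 37C, 0% CO2, after 5 h pre-incubation. qHTS agonist mode.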

Assay [19] in a line: qHTS assay to identify small molecule antagonists of the androgen receptor (AR) signaling pathway using the MDA cell line - cell viability counter screen (AID 743041; note: nearly all actives have a fitted effect of over 45% in size). In a few lines:
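Cytotoxicity counter screen: MDA-kb2 AR-luc cells, compound + R1881, 16 h, 37C, 0% CO2; CellTiter-Fluor added at 15.5 h, fluorescence read after 30 min.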

Assay [20] deals with Androgen receptor (Homo sapiens) (UniProt P10275). Briefly: qHTS assay to identify small molecule antagonists of the androgen receptor (AR) signaling pathway using the MDA cell line (AID 743042; note: nearly all actives have a fitted effect of over 55% in size). In a few lines:
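MDA-kb2 breast carcinoma cells carrying MMTV-luciferase (AR/GR responsive) were co-treated with compounds and the agonist R1881 for 16 h at 37C. Inhibition read as ONE-Glo luminescence; CellTiter-Fluor fluorescence measured in parallel for cytotoxicity.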

Structures are written as SMILES. A number with no mark means an inactive call. Results filed as inconclusive are left out. The source made the active and inactive calls. Unless noted, calls come from the whole dose curve; as a rule, active = well fitted curve in the direction sought with a large enough effect in the repeat runs; inconclusive = weak or mixed curves; inactive = no such curve, though single readings can be large; an effect the other way counts as inactive or inconclusive.

Sequence of Androgen receptor (Homo sapiens) (P10275 whole entry, looked up): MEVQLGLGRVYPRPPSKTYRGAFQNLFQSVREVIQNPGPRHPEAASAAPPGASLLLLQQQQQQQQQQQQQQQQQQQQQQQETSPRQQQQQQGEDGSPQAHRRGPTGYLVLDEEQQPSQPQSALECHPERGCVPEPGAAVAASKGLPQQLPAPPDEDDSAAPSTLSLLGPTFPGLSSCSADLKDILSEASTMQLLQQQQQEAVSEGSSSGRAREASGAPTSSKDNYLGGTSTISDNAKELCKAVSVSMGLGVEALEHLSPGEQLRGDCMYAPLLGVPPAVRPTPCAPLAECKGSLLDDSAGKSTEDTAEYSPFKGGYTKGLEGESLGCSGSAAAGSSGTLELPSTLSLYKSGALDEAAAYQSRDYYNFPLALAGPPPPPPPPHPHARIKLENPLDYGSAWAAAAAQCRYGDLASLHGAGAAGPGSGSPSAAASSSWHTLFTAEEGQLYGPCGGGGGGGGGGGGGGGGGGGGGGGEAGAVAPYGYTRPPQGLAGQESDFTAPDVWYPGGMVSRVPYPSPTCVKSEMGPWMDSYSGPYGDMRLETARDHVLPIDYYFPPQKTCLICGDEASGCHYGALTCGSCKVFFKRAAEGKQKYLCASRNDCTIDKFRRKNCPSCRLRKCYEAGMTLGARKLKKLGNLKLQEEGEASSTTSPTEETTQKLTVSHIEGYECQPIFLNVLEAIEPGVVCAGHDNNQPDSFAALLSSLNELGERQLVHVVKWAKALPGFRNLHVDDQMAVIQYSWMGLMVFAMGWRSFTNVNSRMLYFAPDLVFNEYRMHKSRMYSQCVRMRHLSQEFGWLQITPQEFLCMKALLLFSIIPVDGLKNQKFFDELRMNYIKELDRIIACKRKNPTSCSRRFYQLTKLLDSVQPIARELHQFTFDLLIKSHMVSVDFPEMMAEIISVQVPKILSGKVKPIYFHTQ
Sequence of Glucocorticoid receptor (Homo sapiens) (P04150 whole entry, looked up): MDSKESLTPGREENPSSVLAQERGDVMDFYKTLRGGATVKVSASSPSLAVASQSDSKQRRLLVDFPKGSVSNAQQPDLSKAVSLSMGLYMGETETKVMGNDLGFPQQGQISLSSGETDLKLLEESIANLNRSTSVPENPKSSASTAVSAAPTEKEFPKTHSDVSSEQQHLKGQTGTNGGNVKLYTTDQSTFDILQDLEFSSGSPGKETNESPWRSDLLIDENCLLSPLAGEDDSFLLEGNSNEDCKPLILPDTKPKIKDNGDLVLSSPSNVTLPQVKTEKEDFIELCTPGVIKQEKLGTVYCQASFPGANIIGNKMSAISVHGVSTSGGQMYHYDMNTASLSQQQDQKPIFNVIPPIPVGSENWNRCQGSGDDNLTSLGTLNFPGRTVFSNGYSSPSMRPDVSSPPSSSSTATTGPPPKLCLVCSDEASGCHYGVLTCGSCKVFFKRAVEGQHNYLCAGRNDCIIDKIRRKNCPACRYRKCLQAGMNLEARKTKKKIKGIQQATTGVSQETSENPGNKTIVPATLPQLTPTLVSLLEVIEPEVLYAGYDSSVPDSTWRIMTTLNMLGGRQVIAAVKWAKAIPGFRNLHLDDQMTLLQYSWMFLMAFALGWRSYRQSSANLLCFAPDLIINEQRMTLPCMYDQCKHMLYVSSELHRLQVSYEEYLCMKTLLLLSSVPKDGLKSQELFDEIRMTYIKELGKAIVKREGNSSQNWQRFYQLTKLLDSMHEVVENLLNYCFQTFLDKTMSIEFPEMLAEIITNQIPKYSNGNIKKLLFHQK

For `CC1(C)OC[C@@H](COC(=O)CCc2ccc(OC[C@@H](O)CNCCNC(=O)N3CCOCC3)cc2)O1`, the call in assay [1], in assay [2], in [3], in assay [4], in assay [5] and in assay [6] was inactive. Moreover, the result in assay [7], in assay [8], in [11], in [15], in assay [17] and in assay [20] was inactive. Besides, the Potency entry in assay [9], in assay [10], in assay [12], in assay [13], in [14] and in assay [16] was “inactive” each time. Besides, the Potency entry in assay [18] and in [19] was “inactive” each time.

In the case of `CC(C)(C)C(=O)c1ccccc1`, the outcome in [1], in [2], in assay [3], in [4], in [5] and in [6] was inactive. The outcome in assay [7], in assay [8], in assay [11] and in [15] was inactive. Moreover, the Potency result in assay [9], in [10], in assay [12], in [13], in assay [14] and in [19] was “inactive” throughout.

Consider `CC(C)NNC(=O)c1ccncc1`, for which the molecule was called inactive in assay [1], in assay [2], in assay [3], in assay [4], in assay [5] and in assay [6]. Moreover, the molecule was classed as inactive in assay [7], in assay [8], in assay [11], in assay [15] and in [20]. Besides, the Potency entry in assay [9], in assay [10], in assay [12], in [14], in [16] and in assay [18] was “inactive” throughout.

In the case of `CC/C=C\CCOC(C)OCC` (stereo unspecified), the outcome in [1], in assay [2], in [3], in assay [4], in assay [5] and in assay [6] was inactive. In addition, the call in [7], in [8], in [11] and in assay [15] was inactive. Also, the Potency result in assay [9], in [10], in assay [12], in assay [13], in assay [14] and in [19] was “inactive” in each case.

With `COc1cccc(OC)c1C(=O)N[C@@H]1C(=O)N2[C@@H]1SC(C)(C)[C@@H]2C(=O)O`, the molecule was called inactive in assay [1], in assay [2], in [3], in assay [4], in assay [5] and in assay [6]. In addition, the outcome in [7], in assay [8] and in [11] was inactive. Moreover, the Potency result in assay [9], in assay [10], in [12], in [13], in assay [14] and in assay [19] was “inactive” in each case.

`C=CC(C)(CCC=C(C)C)OC(=O)CC` (stereo unspecified): the result in assay [1], in assay [2], in [3], in assay [4], in assay [5] and in assay [6] was inactive. Moreover, the call in assay [7], in assay [8], in [11] and in [15] was inactive. Also, the Potency entry in assay [9], in [10], in assay [12], in [14] and in assay [19] was “inactive” throughout.

In the case of `COc1c(N2CCNC(C)C2)c(F)cc2c(=O)c(C(=O)O)cn(C3CC3)c12` (stereo unspecified), the molecule was classed as inactive in assay [1], in assay [2], in assay [3], in assay [4], in assay [5] and in assay [6]. The result in assay [7], in assay [8], in [11] and in assay [15] was inactive. In addition, the Potency entry in assay [9], in assay [10], in assay [12], in assay [13], in assay [14] and in assay [19] was “inactive” each time.

In the case of `CN(C)C(=O)Oc1cccc([N+](C)(C)C)c1`, the call in [1], in assay [2], in [3], in assay [4], in assay [5] and in assay [6] was inactive. The call in [7], in assay [8] and in assay [15] was inactive. The Potency entry in [9], in assay [10], in assay [12], in assay [13], in [14] and in [19] was “inactive” in each case.

Take `C=CN1CCCCCC1=O`: the molecule was called inactive in assay [1], in assay [2], in assay [3], in [4], in [5] and in [6]. The molecule was called inactive in assay [7], in assay [8], in assay [11] and in assay [15]. Also, the Potency entry in assay [9], in assay [10], in assay [13] and in assay [14] was “inactive” in each case.

Take `CN(C)CCCN(C)CCCN(C)C`: the call in assay [1], in assay [2], in [3], in assay [4], in assay [5] and in [6] was inactive. The result in assay [7], in assay [8] and in [15] was inactive. The Potency result in assay [9], in assay [10], in assay [12], in [13], in assay [14] and in assay [19] was “inactive” throughout.

Consider `C=CCCC(=O)O`, for which the result in assay [1], in [2], in assay [3], in [4], in assay [5] and in assay [6] was inactive. The outcome in assay [7], in assay [8], in assay [11] and in assay [15] was inactive. The Potency result in [9], in [10], in [14] and in [19] was “inactive” in each case.

For the molecule `NCCCC(N)(C(=O)O)C(F)F` (stereo unspecified), the result in assay [1], in assay [2], in assay [3], in [4], in [5] and in [6] was inactive. In addition, the result in assay [7], in assay [8], in assay [11] and in [15] was inactive. Besides, the Potency result in assay [9], in assay [10], in assay [13], in [14] and in assay [19] was “inactive” throughout.

For `CCCc1nn(C)c2c(=O)[nH]c(-c3cc(S(=O)(=O)N4CCN(C)CC4)ccc3OCC)nc12`, the outcome in [1], in [2], in assay [3], in [4], in assay [5] and in assay [6] was inactive. Moreover, the call in assay [7], in assay [8], in [11] and in assay [15] was inactive. The Potency result in assay [9], in [12], in [13], in [14] and in assay [19] was “inactive” throughout.

Consider `Cc1ccc(C(=O)c2ccccc2)cc1`, for which the result in [1], in [2], in assay [3], in assay [4], in assay [5] and in [6] was inactive. Also, the call in assay [7], in assay [8], in [11], in assay [15], in assay [17] and in [20] was inactive. Besides, the Potency entry in assay [9], in assay [10], in assay [16], in assay [18] and in assay [19] was “inactive” throughout. Besides, the Potency in assay [13] was 54.5 µM (active); in assay [14], 68.6 µM (active).

With `c1ccc2sc(SN3CCOCC3)nc2c1`, the molecule was classed as inactive in assay [1], in assay [2], in [3], in assay [4], in assay [5] and in [6]. Besides, the result in [7], in [8], in [11] and in [15] was inactive. In addition, the Potency entry in assay [9], in assay [10], in assay [13] and in assay [19] was “inactive” in each case.
